Our source for the Potency and activity change, negative = inhibition values is PubChem BioAssay (NCATS).

The subject of test [1] is Zika virus NS2B-NS3 protease (unlinked complex). Nature of the test: Primary screen GU Rhodamine qHTS for Zika virus inhibitors: Unlinked NS2B-NS3 protease assay (AID 1347159). Further: nearly all actives have a fitted effect of over 60% in size. In outline: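 Percent inhibition derives from the 15-min fluorescence change (ex 480, em 540 nm), normalized to no-enzyme and no-inhibitor wells. Reactions contained 25 nM NS2B-NS3 complex and 1.5 microM substrate in 10 mM Tris-HCl pH 8.0.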

Test [2] has as its system Zika virus NS2B-NS3 protease (linked construct). Nature of the test: Primary screen NINDS Rhodamine qHTS for Zika virus inhibitors (AID 1347160). Further: nearly all actives have a fitted effect of over 55% in size. In outline: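 In 10 mM Tris-HCl pH 8.0 containing 0.01% Tween 20, linked NS2B-NS3 protease (25 nM final) is exposed to test compounds for 15 min. Cleavage of 1.5 microM Rhodamine110 substrate is tracked by fluorescence over 15 min.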

Results filed as inconclusive are left out. Where a call stands in place of a potency, no number is given. Unmarked numbers belong to inactive results. Calls of active or inactive are those of the source. The call rests on the fitted dose curve; in most records, active means well fitted inhibition curve with a large enough effect; inconclusive means small, poorly fitted or top-dose-only effect; inactive means no such curve, though single readings can be large or run the other way.
Potency means the concentration at half of the fitted maximal effect.

In the case of `O=C(NCC(O)CO)c1ccncc1Nc1ccc(I)cc1F` (centres undefined), the Potency entry in test [1] and in test [2] was “inactive” each time.
As for `Cc1nc2sc(C(=O)NCc3ccncc3)c(N)c2c(C)c1Cl`, the Potency entry in test [1] and in test [2] was “inactive” in each case.
Regarding `CC(=O)c1ccc2c(c1)C(O)C(C(C)(C)O)O2` (centres undefined), the Potency entry in test [1] and in test [2] was “inactive” in each case.
For `CC1=C2C[C@H]3O[C@@]3(C)CCC3O[C@@]3(C)C[C@@]2(O)OC1=O` (some centres undefined), the Potency result in test [1] and in test [2] was “inactive” throughout.
As for `COc1ccc(C2(O)c3ccccc3NC(=O)C2O)cc1` (centres undefined), the Potency entry in test [1] and in test [2] was “inactive” each time.
With `Cc1cc(NC(=O)Nc2ccc(F)c(F)c2)n(-c2ccccc2)n1`, the Potency result in test [1] and in test [2] was “inactive” in each case.
As for `CC1(C)CC[C@]2(C(=O)O[C@@H]3O[C@H](CO)[C@@H](O)[C@H](O)[C@H]3O)CC[C@]3(C)C(=CCC4[C@@]5(C)C[C@@H](O)[C@H](O)C(C)(C)C5[C@H](O)C[C@]43C)[C@@H]2[C@@H]1O` (some centres undefined), the Potency result in test [1] and in test [2] was “inactive” throughout.
For `COc1cc(N2CCOCC2)ccc1Nc1ncc(Cl)c(Nc2ccccc2NS(C)(=O)=O)n1`, the Potency result in test [1] and in test [2] was “inactive” throughout.
For `O=C1Nc2ccccc2C(O)(c2ccccc2)C1O` (centres undefined), the Potency result in test [1] and in test [2] was “inactive” each time.
Turning to `C[C@@H]1[C@H]2[C@H](O[C@@H]3O[C@H](CO)[C@@H](O)[C@H](O)[C@H]3O)OC=C(C(=O)O)[C@H]2C[C@@H]1O`, the Potency result in test [1] and in test [2] was “inactive” throughout.
Consider `C[C@@H]1O[C@@H](O[C@H]2[C@H](OC(=O)[C@]34CCC(C)(C)C[C@H]3C3=CCC5[C@@]6(C)C[C@H](O)[C@H](O[C@@H]7O[C@H](CO)[C@@H](O[C@H]8OC[C@](O)(CO)[C@H]8O)[C@H](O)[C@H]7O)[C@@](C)(CO)C6[C@H](O)C[C@@]5(C)[C@]3(C)C[C@H]4O)OC[C@H](O)[C@@H]2O)[C@H](O)[C@H](O)[C@H]1O[C@@H]1OC[C@@H](O)[C@H](O[C@@H]2OC[C@](O)(CO)[C@H]2O)[C@H]1O` (some centres undefined), for which the activity change, negative = inhibition was 20.8% [at 19.1 µM] in test [1] and 33.3% [at 10.7 µM] in test [2].
Regarding `C=C1C[C@@]23CCC4[C@@](C)(CCC[C@@]4(C)C(=O)OC)C2CC[C@@H]1C3` (some centres undefined), the Potency entry in test [1] and in test [2] was “inactive” throughout.
For the compound `CN=C(N)NCCCCC/C=C(/C)CC(C)C1OC(=O)C(C)C(O)/C=C/C(C)C(O)CC(O)C(C)C(O)CCC(C)C(O)CC2(O)OC(CC(OC(=O)CC(=O)O)CC(O)CC(O)C(C)C(O)/C(C)=C/CCC1C)CC(O)C2O` (centres undefined), the Potency entry in test [1] and in test [2] was “inactive” throughout.
In the case of `COc1cc(N2CCC(N3CCN(C)CC3)CC2)ccc1Nc1ncc(Cl)c(-c2c[nH]c3ccccc23)n1`, the Potency result in test [1] and in test [2] was “inactive” throughout.
Regarding `COC(=O)C1=CO[C@@H](O[C@@H]2O[C@H](CO)[C@@H](O)[C@H](O)[C@H]2O)C2C1C(=O)C[C@H]2C` (some centres undefined), the Potency result in test [1] and in test [2] was “inactive” in each case.
Regarding `C[C@@H]1N[C@H]2N(C1=O)c1ccccc1[C@@]2(O)C[C@@H]1C(=O)N[C@@H](C)c2nc3ccccc3c(=O)n21`, the Potency result in test [1] and in test [2] was “inactive” each time.
For the compound `O=S(=O)(c1ccc(S(=O)(=O)n2cnc3ccccc32)cc1)N1CCCCCC1`, the Potency result in test [1] and in test [2] was “inactive” in each case.
As to `CC(C)(C)Nc1nc(Nc2ccc(C(N)=O)cc2)cc(N)c1C#N`, the Potency entry in test [1] and in test [2] was “inactive” throughout.
As for `O=C(Cc1ccc(-c2ccccc2)cc1)NC1CCC1`, the Potency entry in test [1] and in test [2] was “inactive” throughout.
`O=C(Nc1c(-c2cccs2)nc2ccccn12)c1ccc(Cl)cc1`: the Potency result in test [1] and in test [2] was “inactive” each time.
Take `CCNC(=O)C1OC(n2cnc3c(N)nc(NCCc4ccc(CCC(=O)O)cc4)nc32)C(O)C1O` (centres undefined): the Potency result in test [1] and in test [2] was “inactive” throughout.
For the compound `Cc1c[nH]c2nccc(Oc3c(F)cc(Nc4cc(Cl)nc(N)n4)cc3F)c12`, the Potency entry in test [1] and in test [2] was “inactive” throughout.
As for `CC(=O)N[C@@H](CCCCN)C(=O)N(C)[C@@H](CC(C)C)C(=O)N[C@H](C(=O)N(C)[C@@H](Cc1ccccc1)C(=O)N[C@H](Cc1ccccc1)C(N)=O)C(C)C`, the activity change, negative = inhibition in test [1] is 0% [at 11.5 µM]; in test [2], 25% [at 4.91 µM].
`C=C(CO)C12OC1C1(C)C(=CC2=O)C(O)C(O)CC1C` (centres undefined): the Potency entry in test [1] and in test [2] was “inactive” each time.
For `CCC(Nc1ncnc2nc[nH]c12)c1nc2cccc(F)c2c(=O)n1-c1ccccc1` (centres undefined), the Potency entry in test [1] and in test [2] was “inactive” in each case.
In the case of `CN[C@@H]1[C@H](O[C@H]2[C@H](O[C@@H]3[C@@H](O)[C@H](O)[C@@H](N=C(N)N)[C@H](O)[C@H]3N=C(N)N)O[C@@H](C)[C@]2(O)C=O)O[C@@H](CO)[C@H](O)[C@H]1O`, the Potency result in test [1] and in test [2] was “inactive” in each case.
`CC(=O)OC1CC2(C)C3=CCC4(C)C5C(O)C(O)C(C(C)C)C5(C)CCC4(C)C3CCC2C(C)(C)C1OC1OC(CO)C(O)C(O)C1O` (centres undefined): the Potency result in test [1] and in test [2] was “inactive” each time.
For `Cc1cccc(C)c1-n1c(=O)c2cnc(Nc3ccc(N4CCN(C)CC4)cc3)nc2n2c3ccccc3nc12`, the Potency result in test [1] and in test [2] was “inactive” each time.
In the case of `CC1(C)CC[C@]2(C(=O)O[C@@H]3O[C@H](CO)[C@@H](O)[C@H](O)[C@H]3O)CC[C@]3(C)C(=CCC4[C@@]5(C)C[C@@H](O)[C@H](O)[C@](C)(C(=O)O)C5CC[C@]43C)C2C1O` (some centres undefined), the Potency entry in test [1] and in test [2] was “inactive” throughout.
Consider `Nc1nc(-n2cc(C(=O)O)c(=O)c3cc(F)c(N4CC(O)C4)c(Cl)c32)c(F)cc1F`, for which the Potency result in test [1] and in test [2] was “inactive” each time.
As for `C=C1C(=O)O[C@@H]2[C@H]1CCC(C)=C1CCC(=O)O[C@]12C`, the Potency result in test [1] and in test [2] was “inactive” throughout.
In the case of `COC(=O)C1=CO[C@@H](O[C@@H]2O[C@H](CO)[C@@H](O)[C@H](O)[C@H]2O)[C@@H]2[C@@](C)(O)[C@@H](OC(=O)/C=C/c3ccc(O)cc3)C[C@]12O`, the Potency entry in test [1] and in test [2] was “inactive” each time.
For the compound `COc1cc2ncnc(Nc3cccc(O)c3)c2cc1OC`, the Potency entry in test [1] and in test [2] was “inactive” throughout.
For the compound `CC1(C)CC[C@]2(C(=O)O)CC[C@]3(C)C(=CCC4[C@@]5(C)CC[C@H](O[C@@H]6O[C@H](C(=O)O)[C@@H](O[C@@H]7OC[C@@H](O)[C@H](O)[C@H]7O)[C@H](O)[C@H]6O)C(C)(C)C5CC[C@]43C)C2C1O` (some centres undefined), the Potency result in test [1] and in test [2] was “inactive” throughout.
In the case of `O=C(CC1C(=O)Nc2ccccc21)OC[C@H]1O[C@@H](OCCc2ccc(O)cc2)[C@H](O)[C@@H](O)[C@@H]1O` (some centres undefined), the Potency entry in test [1] and in test [2] was “inactive” each time.
As for `CC1(C)C2CC=C(COC3OC(COC4OCC(O)(CO)C4O)C(O)C(O)C3O)C1C2` (centres undefined), the Potency result in test [1] and in test [2] was “inactive” each time.
Consider `OC[C@H]1O[C@@H](OC(CCCCc2ccc(O)cc2)CCc2ccc(O)cc2)[C@H](O)[C@@H](O)[C@@H]1O` (some centres undefined), for which the Potency result in test [1] and in test [2] was “inactive” in each case.
In the case of `COc1ccc(-c2ccc(-c3cn(C(=O)N4CCCCC4c4ccccc4)nn3)cc2)cc1` (centres undefined), the Potency entry in test [1] and in test [2] was “inactive” each time.
On to `C1CCC[C@H]2CCCN3CC[C@@H](CCCCCC[C@@H]4CCCN5CC[C@@H](CC1)O[C@@H]45)O[C@@H]23`, for which the activity change, negative = inhibition is -7.05% [at 0.23 µM] in test [1] and 20.2% [at 0.092 µM] in test [2].
Consider `C=C1CN(Cc2ccc(C(=O)Nc3ccccc3N)cc2)C(=O)c2ccccc21`, for which the Potency entry in test [1] and in test [2] was “inactive” throughout.
For `CC(C)CNCc1ccc(-c2ccccc2S(=O)(=O)N2CCCC2)cc1`, the Potency result in test [1] and in test [2] was “inactive” throughout.
Consider `COC(=O)c1cc(OC)c(O[C@@H]2O[C@@H](C)[C@H](O)[C@@H](O)[C@H]2O)c(OC)c1`, for which the Potency entry in test [1] and in test [2] was “inactive” in each case.
On to `COc1cccc2cc3c(c(O[C@@H]4O[C@H](CO[C@@H]5O[C@H](CO)[C@@H](O)[C@H](O)[C@H]5O)[C@@H](O)[C@H](O)[C@H]4O)c12)C(C)OC3=O` (some centres undefined), for which the Potency result in test [1] and in test [2] was “inactive” throughout.
In the case of `Cc1cc(C)nc(NS(=O)(=O)c2ccc(NC(=S)NC(=O)COc3ccc(Br)cc3Cl)cc2)n1`, the Potency in test [1] is 7.08 µM (active); in test [2] it was 15.8 µM (active).
The like results for `CS(=O)(=O)N(CC(=O)NCC1CC1)c1cc(C(F)(F)F)ccc1Cl` were, in that order, “inactive” and “inactive”.
The matching figures for `CC(=O)N1CCc2ccc(O)c(OC3OC(COC4OCC(O)(CO)C4O)C(O)C(O)C3O)c2C1Cc1ccc(O)cc1` (centres undefined): “inactive” and “inactive”.
The like results for `C/C=C1\[C@H](OC2OC(COC3OC(CO)C(O)C(O)C3O)C(O)C(O)C2O)OC=C(C(=O)OC)[C@H]1CC(=O)OCCc1ccc(O)cc1` (some centres undefined) were, in that order, “inactive” and “inactive”.
`CC(=O)OC[C@@]12C(=O)C[C@@H](C)[C@]3(C[C@@H](c4ccoc4)O[C@H]3OC(C)=O)[C@H]1CCC[C@]21CO1`: the Potency entry in test [1] and in test [2] was “inactive” each time.
Regarding `CC(C)c1nc(-c2ccc(NC(=O)Nc3cccc(C(F)(F)F)c3)c3ccccc23)c2c(N)nccn12`, the Potency entry in test [1] and in test [2] was “inactive” throughout.
For `O=c1[nH]ccc2cc(OC3CCNCC3)ccc12`, the Potency result in test [1] and in test [2] was “inactive” each time.
Take `CC(=O)O[C@H]1CC[C@H](C)[C@@]2(C)[C@H](OC(C)=O)c3c(C)coc3C(=O)[C@H]12`: the Potency result in test [1] and in test [2] was “inactive” each time.
As for `O=C(O)c1ccc(OC2OC(CO)C(O)C(O)C2O)cc1` (centres undefined), the Potency entry in test [1] and in test [2] was “inactive” in each case.
Regarding `CC(C)c1cc(C(=O)N2CC[C@H](NC(=O)C3CC3)C2)n[nH]1`, the Potency result in test [1] and in test [2] was “inactive” in each case.
For `Cc1cc(Nc2cc(N3CCN(C)CC3)nc(/C=C/c3ccccc3)n2)n[nH]1`, the Potency result in test [1] and in test [2] was “inactive” in each case.
Regarding `Cc1cc(=O)oc2c(C=O)c(O)ccc12`, the Potency in test [1] is 79.4 µM (active). Also, the Potency entry in test [2] was “inactive”.
The like results for `COc1cc(O)cc(/C=C/c2ccc(O[C@@H]3O[C@H](CO)[C@@H](O)[C@H](O)[C@H]3O)cc2)c1` were, in that order, “inactive” and “inactive”.
Take `CC(=O)OC12COC1CC(O)C1(C)C(=O)C(O)C3=C(C)C(OC(=O)C(O)C(NC(=O)OC(C)(C)C)c4ccccc4)CC(O)(C(OC(=O)c4ccccc4)C21)C3(C)C` (centres undefined): the Potency result in test [1] and in test [2] was “inactive” throughout.
